Screening results deposited in PubChem by National Center for Advancing Translational Sciences (NCATS).
Most compounds without a hit are left out; they make up all but 1.8% or so of the library.
KAT2A inh: inhibitors of human GCN5L2 histone acetyltransferase; Q92830; GCN5L2 HAT assay, ThioGlo1 CoA-SH fluorescence; Potency, µM (highest dose often 58.9 µM), actives largely listed as inhibitors; 390,000 compounds, 0.21% hits
Target sequence (Q92830 whole entry, looked up): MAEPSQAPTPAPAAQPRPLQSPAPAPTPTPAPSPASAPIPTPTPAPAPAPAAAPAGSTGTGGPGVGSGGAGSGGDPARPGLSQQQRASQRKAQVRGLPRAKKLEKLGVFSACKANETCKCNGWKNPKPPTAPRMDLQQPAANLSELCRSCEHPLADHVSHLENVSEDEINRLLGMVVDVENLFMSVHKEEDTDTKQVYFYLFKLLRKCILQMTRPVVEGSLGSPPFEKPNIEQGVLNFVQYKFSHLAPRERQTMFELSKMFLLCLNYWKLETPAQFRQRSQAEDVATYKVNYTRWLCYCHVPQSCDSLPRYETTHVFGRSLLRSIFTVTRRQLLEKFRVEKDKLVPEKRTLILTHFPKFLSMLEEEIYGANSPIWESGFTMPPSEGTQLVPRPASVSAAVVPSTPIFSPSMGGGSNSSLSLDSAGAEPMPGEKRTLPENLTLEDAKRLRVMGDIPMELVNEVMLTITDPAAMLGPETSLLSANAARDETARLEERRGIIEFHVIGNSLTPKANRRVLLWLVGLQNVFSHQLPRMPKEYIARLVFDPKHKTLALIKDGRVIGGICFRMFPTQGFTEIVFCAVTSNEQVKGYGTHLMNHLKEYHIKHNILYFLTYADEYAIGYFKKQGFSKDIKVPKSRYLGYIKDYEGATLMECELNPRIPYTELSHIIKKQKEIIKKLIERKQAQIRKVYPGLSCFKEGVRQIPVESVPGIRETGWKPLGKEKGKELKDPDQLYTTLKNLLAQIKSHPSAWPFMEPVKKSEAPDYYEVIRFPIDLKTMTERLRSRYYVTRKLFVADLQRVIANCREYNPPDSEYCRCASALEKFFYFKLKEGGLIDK
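GCN5L2 (20 nM) in 50mM HEPES pH 7.5, 0.1mM EDTA, 0.01% Tween-20 preincubated 15 min with compounds at room temperature. Reaction started with H3(1-25) 75uM, acetyl-CoA 70uM, ThioGlo1 50uM; CoA-thiol fluorescence (Ex340/Em540) read at 0 and 20 min.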
TrxR1 substrate: is turned over as a substrate by rat TrxR1 | Potency, µM (titrated, usually from 114 µM) | AID 588456 | purified TrxR1 substrate turnover, NADPH consumption readout | 390,000 compounds, 0.01% hits | O89049; note: nearly all actives have a fitted effect of over 50% in size
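Rat TrxR1, dispensed at 90 nM, was prereduced with 400 uM NADPH (final) for 5 min at ~22 deg C, then incubated with compound 15 min before 400 uM selenite. A first-read NADPH fluorescence drop versus no-compound background flagged substrates.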
VDR inhibitor: vitamin D3 receptor (human) inhibition. P11473. VDR-SRC2-3 peptide fluorescence polarization, 2 h. Potency, µM, actives largely listed as inhibitors. 400,000 compounds, 0.93% hits. AID 504847
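Two reagent solutions held at 4 deg C in the dark were dispensed, compounds pinned at 23 nl, and the mixture incubated 2 h at room temperature. Read-out: fluorescence polarization of VDR–SRC2-3 peptide binding.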
TrxR1 inh: rat TrxR1 inhibition; recombinant rTrxR1, NADPH fluorescence consumption, selenite substrate; 390,000 compounds, 1% hits; Potency, µM (series often up to 114 µM), usual class: inhibitors; AID 588453; O89049; note: nearly all actives have a fitted effect of over 65% in size
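Rat TrxR1 (90 nM in the dispensed reagent) was pre-reduced with 400 uM NADPH for 5 min at room temperature, then incubated with compound for 15 min. After 400 uM selenite was added, NADPH fluorescence (Ex 340/Em 450 nm) was followed for 8 min.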
Numbers stand for hits; - = inactive; ? = inconclusive; . = not tested or not shown; ! = not confirmed by another sample; [ ] = another dose, or the depositor's remark. Calls come from the whole dose curve; as a rule, active = well fitted curve in the direction sought with a large enough effect; inconclusive = small, poorly fitted or top-dose-only effect, or another doubt; inactive = no such curve, though single readings can be large; an effect the other way counts as inactive or inconclusive.

SMILES	KAT2A inh	TrxR1 substrate	VDR inhibitor	TrxR1 inh
COc1ccc(NC(=O)CSc2nc(-c3ccco3)cc(C(F)(F)F)n2)cc1	-	-	-	-
C[C@@]12C=Cc3occc3C1CC[C@@]13C[C@@H](CCC12)[C@@](O)(CO)C3 (some centres not stated)	-	.	40µM	.
CCOC(=O)CSc1nc2cc(OC)c(OC)cc2cc1C#N	.	-	-	-
O=C(OCc1ccco1)c1ccc(S(=O)(=O)N2CCCCC2)cc1	?	-	-	18µM
C=CCNc1nc(-c2cc3ccccc3o2)cs1	-	-	-	-
COc1c(C=O)c(O)cc2c1C(=O)c1ccccc1C2=O	?	.	7.08µM	.
CCCn1c(=O)c2[nH]c(-c3ccc(S(=O)(=O)O)cc3)nc2n(CCC)c1=O	-	-	-	22.4µM!
O=C(c1ccco1)N1CCC[C@@]2(CCN(c3cccc(-c4ccccc4)c3)C2)C1	-	.	28.2µM	.
CC(=O)OCC1=C(C(=O)O)N2C(=O)C(NC(=O)c3ccc(COc4ccc(Cl)cc4)o3)C2SC1 (configuration not stated)	-	-	44.7µM	?
O=C1NC(c2ccc(Br)cc2)Nc2sc3c(c21)CCC3 (configuration not stated)	-	-	-	?
O=C(O)c1cc(O)ccc1O	.	-	-	-
O=C(CSc1ccccc1)N1CCCC(Nc2ccccc2)C1 (configuration not stated)	-	-	20µM	-
COc1ccc2c(c1)CCc1c(C(=O)N3CCCc4ccccc43)noc1-2	-	-	-	-
C=C1C(=O)[C@@]23[C@H](O)C[C@@H]4C(C)(C)CC[C@H](O)[C@]4(C)[C@@H]2C[C@H](O)[C@@H]1[C@H]3O	-	-	?	15.8µM
CCCCCCCCCCCCCCC(C(=O)O)C(O)(CC(=O)OC)C(=O)O (configuration not stated)	12.6µM	.	22.4µM	.
O=S(=O)(Nc1ccccc1F)c1cccc(NC(=S)NCCN2CCOCC2)c1	?	-	35µM	-
COc1ccc(C(=O)NCC23C=CC(O2)C2C(=O)N(Cc4ccccc4)C(=O)C23)cc1 (configuration not stated)	-	-	-	25.1µM
COC(=O)c1cn[nH]c1NC(=S)Nc1ccc(C)cc1Cl	-	-	-	?
CC(=O)Nc1nc(=S)ss1	-	-	44.7µM	-
Cn1cnc([N+](=O)[O-])c1S(=O)(=O)Oc1ccc(Cl)cc1	.	-	25µM	?
CN(C)c1c(Br)cc(C=O)cc1Br	.	-	.	-
COc1ccc(CSc2nc3ccncc3n2CC(=O)Nc2cc(C)cc(C)c2)cc1	-	-	-	-
CCc1ccc(NC(=O)CN2C(=O)CCSc3ccccc32)cc1	-	-	-	-
Cc1ccc(C(C[N+](=O)[O-])c2c(-c3ccccc3O)[nH][nH]c2=O)cc1 (configuration not stated)	-	-	22µM	?
O=S(=O)(O)c1ccc(N=Nc2ccccc2)cc1	-	-	-	-
SMILES	KAT2A inh	TrxR1 substrate	VDR inhibitor	TrxR1 inh
COc1cc2cc(CNc3ccc(C)cc3)c(=O)n(CC(=O)Nc3ccc(C(C)C)cc3)c2cc1OC	-	-	-	-
COC(=O)c1ccc(C(=O)OC)c(NC(=O)/C=C/C(=O)O)c1	-	-	-	44.7µM
Cc1ccccc1-n1sc2cc(F)ccc2c1=O	1.26µM	-	?	-
CN(C)c1ccc(/C=C/c2nc3ccccc3s2)c(Cl)c1	.	-	.	-
CCN(CC(=O)Nc1cc(Cl)ccc1C)C(=O)C1COc2ccccc2O1 (configuration not stated)	-	-	-	50.1µM
Cc1ccc(-n2c3c(c(=O)[nH]c2=O)C(NC(=O)c2ccccc2C)(C(F)(F)F)C(=O)N3)cc1 (configuration not stated)	-	-	-	-
Cc1ccc(C2CC(c3cccs3)=NN2C(=O)CCl)cc1 (configuration not stated)	-	-	?	13µM
O=C1/C(=C/c2ccco2)CCC1C1CCCC1 (configuration not stated)	-	-	-	-
CCOc1ccc(C2NC(=O)C(C#N)=C(S)N2c2ccc(C)cc2)cc1OC (configuration not stated)	-	-	17.8µM	-
COc1ccc2c(CNC3CCCCCC3)c(C(=O)O)n(Cc3ccccc3F)c2c1	-	-	-	-
CCCSc1ncc(Cl)c(C(=O)Nc2c(C(=O)Nc3ccc(OC)cc3)oc3ccccc23)n1	-	-	-	-
Cn1c(Sc2ccc([N+](=O)[O-])cc2C(F)(F)F)nnc1-c1ccccc1	-	-	-	-
C=C1CC(Cn2cc(Br)c(=O)[nH]c2=O)(c2ccc(-c3ccccc3)cc2)OC1=O (configuration not stated)	.	-	?	7.1µM
CC[C@H]1C(c2cccc(Cl)c2)=NN(c2ccccc2)[C@@H]1CO	-	.	?	.
CC(C)C(=O)SCCCCCCC(=O)Nc1nc(-c2ccccc2)cs1	-	.	-	.
O=C1/C(=C/N(C(=O)c2ccco2)c2ccc(Cl)cc2)Sc2ccccc21	-	-	-	40µM
CCOC(=O)CSc1n[nH]c(=S)s1	25.1µM	-	-	?
CS(=O)(=O)c1ncc(Cl)c(C(=O)N2CCN(c3cccc(Cl)c3)CC2)n1	-	-	?	0.89µM
COc1cc2c(cc1OC)/C(=C/c1ccc(N(C)C)cc1)C=C2	.	-	.	-
CC(=O)N(c1ccccc1C)C1CCCC1	-	-	-	-
CCN(CC)CCNC(=O)c1cn(CC)c2cc(N3CCN(C(=O)c4ccco4)CC3)c(F)cc2c1=O	-	-	-	-
Nc1c(S(=O)(=O)O)cc(Nc2ccc(Nc3nc(Cl)nc(Nc4ccc(S(=O)(=O)O)cc4)n3)c(S(=O)(=O)O)c2)c2c1C(=O)c1ccccc1C2=O	20µM	-	?	?
CCC(=O)NC(=S)Nc1ccccc1C(=O)OC	-	-	-	50µM
Cc1ccccc1NCC(=O)N/N=C\c1ccc2c(c1)OCO2	-	-	-	-
Nc1cc(OC(=O)c2cccs2)nn1S(=O)(=O)c1ccccc1	-	-	-	-
SMILES	KAT2A inh	TrxR1 substrate	VDR inhibitor	TrxR1 inh
O=[N+]([O-])c1ccc2c(c1)C=C/C2=C/c1ccccc1	.	-	.	?
Cc1ccc(NCc2ccccc2O)cc1	-	-	-	-
O=C(CCS(=O)(=O)c1ccc(Cl)cc1)N1CCN(c2ccc(F)cc2)CC1	-	-	-	-
COc1cc(C(C#N)N2CCC(c3ccccc3)=N2)ccc1O (configuration not stated)	-	-	-	22µM
COc1cc(/C=C2\C=Cc3ccccc32)cc(OC)c1OC	.	-	.	-
O=C(O)c1cccc(O)c1O	.	-	-	-
Cc1cccc(CNc2ncnc3ccc(-c4ccoc4)cc23)c1	?	-	20µM!	-
CCOCC(=O)Nc1nnc(COc2ccc(Cl)cc2)s1	-	-	79.4µM	-
